Results filed as inconclusive are left out. The source made the active and inactive calls. Calls follow the shape of the full dose curve; tested in HEK293 reporter line.
% is scaled to controls: 0 for no effect and ±100 for the full control effect.

One experiment can be described thus: qHTS for Inhibitors of the Functional Ribonucleoprotein Complex (vRNP) of Lassa (LASV) Arenavirus: LASV Primary Screen - GLuc reporter signal (AID 1347082). Also: nearly all actives have a fitted effect of over 60% in size. Conditions: LASV minigenome vRNP, Gaussia luciferase reporter; series mostly up to 57.5 µM; activity change, negative = inhibition: at the top concentration. On the technique in general: Quantitative high-throughput screening tests each substance at several concentrations.
On to `CN1CCN(CC(=O)N2c3ccccc3C(=O)Nc3cccnc32)CC1`, for which the Potency result is “inactive”.
On to `CNC(=O)c1c(I)c(NC(C)=O)c(I)c(C(=O)O)c1I`, for which the “activity change, negative = inhibition” value was 0.348% (inactive).
The same measure, in the same setting: for `Nc1ccc(S(=O)(=O)c2ccc(N)cc2)cc1` the value was 7.4% (inactive).
Regarding `Cc1oc(=O)oc1CN1CCN(c2cc3c(cc2F)c(=O)c(C(=O)O)c2n3C(C)S2)CC1` (stereo not given), the Potency result is “inactive”.
Consider `OCCc1ccccc1`, for which the “activity change, negative = inhibition” value is 7.45% (inactive).
As for `O=C(c1ccco1)N1CCNCC1`, the “activity change, negative = inhibition” value was 6.74% (inactive).
`CN(C)C(=O)Oc1ccc[n+](C)c1`: the Potency entry was “inactive”.
On to `C[C@@H]1CN(c2c(F)c(F)c3c(=O)c(C(=O)O)cn(C4CC4)c3c2F)C[C@H](C)N1`, for which the “activity change, negative = inhibition” value is 7.15% [at 24.7 µM] (inactive).
For `CN1C(C)(C)CCCC1(C)C`, the “activity change, negative = inhibition” value is 2.52% (inactive).
The same measure, in the same setting: in the case of `CCCCOCCOC(=O)c1cccnc1` it was -0.628% (inactive); in that of `COc1ccc(Cc2cnc(N)nc2N)cc1OC`, 4.52% (inactive); in that of `C#C[C@]1(O)CC[C@H]2[C@@H]3CCC4=CC(=O)CC[C@@H]4[C@H]3CC[C@@]21CC`, -3.44% (inactive).
Same read-out and setting: for `OC1(c2ccccc2)CCNCC1` the value was -8.13% (inactive); for `CCC(CC)(CNC(=O)CCCO)c1cccc(OC)c1`, 4.92% (inactive); for `N#CC1(c2ccc(F)cc2)CCC(=O)CC1`, 4.44% (inactive).
In the case of `CC[N+](CC)(CC)CCOc1cccc(OCC[N+](CC)(CC)CC)c1OCC[N+](CC)(CC)CC`, the Potency result was “inactive”.
Consider `CC(C)(Oc1ccc(Cl)cc1)C(=O)OCCCOC(=O)C(C)(C)Oc1ccc(Cl)cc1`, for which the “activity change, negative = inhibition” value is 0.454% (inactive).

Another experiment in a line: qHTS for Inhibitors of the Functional Ribonucleoprotein Complex (vRNP) of Lassa (LASV) Arenavirus: Viability assay - alamar blue signal for LASV Primary Screen (AID 1347083). Also: nearly all actives have a fitted effect of over 80% in size. Also: potency is read from the fitted curve at half-maximal effect. Conditions: cell viability, alamar blue fluorescence (LASV minigenome counter-screen); series mostly up to 57.5 µM; activity change, negative = reduced viability: at the top concentration.
In the case of `CC(C)(S)[C@@H](N)C(=O)O`, the “activity change, negative = reduced viability” value was -15.1% (inactive).
Still for that read-out and setting: for `Cc1ccc(-c2ccccc2C#N)cc1` the value was 0.343% (inactive).
Take `CN1CCN(N)CC1`: the “activity change, negative = reduced viability” value is 9.12% (inactive).
On the same count and under the same terms, in the case of `OC[C@H]1O[C@@H](n2cnc3c2NC=NC[C@H]3O)C[C@@H]1O` it was 2.22% (inactive).
In the case of `Nc1ccc(C(=O)OCC(O)CO)cc1` (stereo not given), the “activity change, negative = reduced viability” value is -0.301% (inactive).
In the case of `CC(=O)Nc1c(I)cc(I)c(C(=O)O)c1I`, the “activity change, negative = reduced viability” value was 0.854% (inactive).
The same measure, in the same setting: for `Nc1ccc(S(=O)(=O)Nc2ccc(Cl)nn2)cc1` the value was 2.46% (inactive); for `CCNC(=O)/C=C/c1cccc(Br)c1`, -5.16% (inactive); for `Nc1ccc(S(=O)(=O)NC(=O)c2ccccc2)cc1`, -12% (inactive).
Still for that read-out and setting: in the case of `Cc1nc([N+](=O)[O-])cn1-c1ccc([N+](=O)[O-])cc1` it was 13.2% (inactive); in that of `Cc1ccc(O)c2ncccc12`, -10.9% (inactive).
For `O=C(Oc1ccccc1)c1ccccc1O`, the “activity change, negative = reduced viability” value was 13.4% (inactive).
In the case of `C[C@](N)(Cc1ccc(O)cc1)C(=O)O`, the Potency entry is “inactive”.
Still for that read-out and setting: for `C[N+](C)(C)CCOC(N)=O` the value was “inactive”.
On to `Cc1cc2c(cc1S(N)(=O)=O)S(=O)(=O)CCC2`, for which the “activity change, negative = reduced viability” value was -6.35% (inactive).
For `COc1cccc2c1C(=O)c1c(O)c3c(c(O)c1C2=O)C[C@@](O)(C(C)=O)C[C@H]3O[C@H]1C[C@H](N)[C@H](O)[C@H](C)O1`, the Potency is 0.153 µM (active).
For the compound `COc1cc(C(=O)NC2CCCNC2)cc(OC)c1OC` (stereo not given), the “activity change, negative = reduced viability” value is -0.861% (inactive).
Still for that read-out and setting: for `CN[C@@H]1[C@H](O)[C@H](NC)[C@H]2O[C@@]3(O)C(=O)C[C@@H](C)O[C@H]3O[C@@H]2[C@H]1O` the value was 2.42% (inactive).
Consider `CCOC(=O)c1ccc(O)cc1`, for which the Potency result was “inactive”.
For `O=C(N[C@H](CO)[C@H](O)c1ccc([N+](=O)[O-])cc1)C(Cl)Cl`, the Potency result was “inactive”.
For `Cc1c[nH]c2ccccc12`, the “activity change, negative = reduced viability” value is 15.5% (inactive).
Consider `CCN(CC)C(=O)c1ccc(O)c(OC)c1`, for which the Potency entry is “inactive”.
As to `CN1CCN(CC(=O)N2c3ccccc3C(=O)Nc3cccnc32)CC1`, the Potency entry was “inactive”.
With `CNC(=O)c1c(I)c(NC(C)=O)c(I)c(C(=O)O)c1I`, the “activity change, negative = reduced viability” value was -7.5% (inactive).
As to `Nc1ccc(S(=O)(=O)c2ccc(N)cc2)cc1`, the “activity change, negative = reduced viability” value was 16.8% (inactive).
For the compound `Cc1oc(=O)oc1CN1CCN(c2cc3c(cc2F)c(=O)c(C(=O)O)c2n3C(C)S2)CC1` (stereo not given), the Potency result is “inactive”.
For `OCCc1ccccc1`, the “activity change, negative = reduced viability” value was 7.57% (inactive).
Still for that read-out and setting: for `O=C(c1ccco1)N1CCNCC1` the value was -3.65% (inactive).
Regarding `CN(C)C(=O)Oc1ccc[n+](C)c1`, the Potency entry is “inactive”.
`C[C@@H]1CN(c2c(F)c(F)c3c(=O)c(C(=O)O)cn(C4CC4)c3c2F)C[C@H](C)N1`: the “activity change, negative = reduced viability” value was 1.18% [at 24.7 µM] (inactive).
With `CN1C(C)(C)CCCC1(C)C`, the “activity change, negative = reduced viability” value was 9.82% (inactive).
On the same count and under the same terms, for `CCCCOCCOC(=O)c1cccnc1` the value was -12.7% (inactive); for `COc1ccc(Cc2cnc(N)nc2N)cc1OC`, 1.41% (inactive); for `C#C[C@]1(O)CC[C@H]2[C@@H]3CCC4=CC(=O)CC[C@@H]4[C@H]3CC[C@@]21CC`, 8.76% (inactive).
Still for that read-out and setting: for `OC1(c2ccccc2)CCNCC1` the value was -5.23% (inactive).
On to `CCC(CC)(CNC(=O)CCCO)c1cccc(OC)c1`, for which the “activity change, negative = reduced viability” value is 8.84% (inactive).
Turning to `N#CC1(c2ccc(F)cc2)CCC(=O)CC1`, the “activity change, negative = reduced viability” value is -2.99% (inactive).
As to `CC[N+](CC)(CC)CCOc1cccc(OCC[N+](CC)(CC)CC)c1OCC[N+](CC)(CC)CC`, the Potency entry is “inactive”.
For the compound `CC(C)(Oc1ccc(Cl)cc1)C(=O)OCCCOC(=O)C(C)(C)Oc1ccc(Cl)cc1`, the “activity change, negative = reduced viability” value is 9.03% (inactive).

Another experiment can be described thus: qHTS for Inhibitors of the Functional Ribonucleoprotein Complex (vRNP) of Lymphocytic Choriomeningitis Arenaviruses (LCMV): Viability assay - alamar blue signal for LCMV Primary Screen (AID 1347085). Also: nearly all actives have a fitted effect of over 80% in size. Also: potency is read from the fitted curve at half-maximal effect. Conditions: alamar blue viability counter-screen, LCMV vRNP screen cells; series mostly up to 57.5 µM; activity change, negative = lower viability: at the top concentration.
As to `CC(C)(S)[C@@H](N)C(=O)O`, the “activity change, negative = lower viability” value was -16.1% (inactive).
For `Cc1ccc(-c2ccccc2C#N)cc1`, the “activity change, negative = lower viability” value was -0.952% (inactive).
On the same count and under the same terms, in the case of `CN1CCN(N)CC1` it was -0.303% (inactive); in that of `OC[C@H]1O[C@@H](n2cnc3c2NC=NC[C@H]3O)C[C@@H]1O`, 7.37% (inactive).
As for `Nc1ccc(C(=O)OCC(O)CO)cc1` (stereo not given), the “activity change, negative = lower viability” value was 3.31% (inactive).
Still for that read-out and setting: for `CC(=O)Nc1c(I)cc(I)c(C(=O)O)c1I` the value was -0.989% (inactive); for `Nc1ccc(S(=O)(=O)Nc2ccc(Cl)nn2)cc1`, 2.31% (inactive).
As for `CCNC(=O)/C=C/c1cccc(Br)c1`, the “activity change, negative = lower viability” value was -6.37% (inactive).
Same read-out and setting: in the case of `Nc1ccc(S(=O)(=O)NC(=O)c2ccccc2)cc1` it was -15.8% (inactive); in that of `Cc1nc([N+](=O)[O-])cn1-c1ccc([N+](=O)[O-])cc1`, 0.53% (inactive); in that of `Cc1ccc(O)c2ncccc12`, -5.07% (inactive).
Regarding `O=C(Oc1ccccc1)c1ccccc1O`, the “activity change, negative = lower viability” value is 17.3% (inactive).
As to `C[C@](N)(Cc1ccc(O)cc1)C(=O)O`, the Potency entry is “inactive”.
On the same count and under the same terms, for `C[N+](C)(C)CCOC(N)=O` the value was “inactive”.
As to `Cc1cc2c(cc1S(N)(=O)=O)S(=O)(=O)CCC2`, the “activity change, negative = lower viability” value is 7.33% (inactive).
With `COc1cccc2c1C(=O)c1c(O)c3c(c(O)c1C2=O)C[C@@](O)(C(C)=O)C[C@H]3O[C@H]1C[C@H](N)[C@H](O)[C@H](C)O1`, the Potency is 0.153 µM (active).
Turning to `COc1cc(C(=O)NC2CCCNC2)cc(OC)c1OC` (stereo not given), the “activity change, negative = lower viability” value was 3.4% (inactive).
Take `CN[C@@H]1[C@H](O)[C@H](NC)[C@H]2O[C@@]3(O)C(=O)C[C@@H](C)O[C@H]3O[C@@H]2[C@H]1O`: the “activity change, negative = lower viability” value was 6.12% (inactive).
With `CCOC(=O)c1ccc(O)cc1`, the Potency entry is “inactive”.
The same measure, in the same setting: for `O=C(N[C@H](CO)[C@H](O)c1ccc([N+](=O)[O-])cc1)C(Cl)Cl` the value was “inactive”.
`Cc1c[nH]c2ccccc12`: the “activity change, negative = lower viability” value was 17.3% (inactive).
Regarding `CCN(CC)C(=O)c1ccc(O)c(OC)c1`, the Potency result was “inactive”.
The same measure, in the same setting: in the case of `CN1CCN(CC(=O)N2c3ccccc3C(=O)Nc3cccnc32)CC1` it was “inactive”.
As to `CNC(=O)c1c(I)c(NC(C)=O)c(I)c(C(=O)O)c1I`, the “activity change, negative = lower viability” value was -7.42% (inactive).
With `Nc1ccc(S(=O)(=O)c2ccc(N)cc2)cc1`, the “activity change, negative = lower viability” value is 8.41% (inactive).
On to `Cc1oc(=O)oc1CN1CCN(c2cc3c(cc2F)c(=O)c(C(=O)O)c2n3C(C)S2)CC1` (stereo not given), for which the Potency entry was “inactive”.
For the compound `OCCc1ccccc1`, the “activity change, negative = lower viability” value is 11.3% (inactive).
As to `O=C(c1ccco1)N1CCNCC1`, the “activity change, negative = lower viability” value is -1.97% (inactive).
Take `CN(C)C(=O)Oc1ccc[n+](C)c1`: the Potency result is “inactive”.
Turning to `C[C@@H]1CN(c2c(F)c(F)c3c(=O)c(C(=O)O)cn(C4CC4)c3c2F)C[C@H](C)N1`, the “activity change, negative = lower viability” value was 6.88% [at 24.7 µM] (inactive).
Consider `CN1C(C)(C)CCCC1(C)C`, for which the “activity change, negative = lower viability” value was 14.9% (inactive).
As to `CCCCOCCOC(=O)c1cccnc1`, the “activity change, negative = lower viability” value was 3.15% (inactive).
On the same count and under the same terms, for `COc1ccc(Cc2cnc(N)nc2N)cc1OC` the value was -1.53% (inactive); for `C#C[C@]1(O)CC[C@H]2[C@@H]3CCC4=CC(=O)CC[C@@H]4[C@H]3CC[C@@]21CC`, 6.68% (inactive); for `OC1(c2ccccc2)CCNCC1`, -4.06% (inactive).
Regarding `CCC(CC)(CNC(=O)CCCO)c1cccc(OC)c1`, the “activity change, negative = lower viability” value is 1.99% (inactive).
Regarding `N#CC1(c2ccc(F)cc2)CCC(=O)CC1`, the “activity change, negative = lower viability” value was -6.75% (inactive).
Take `CC[N+](CC)(CC)CCOc1cccc(OCC[N+](CC)(CC)CC)c1OCC[N+](CC)(CC)CC`: the Potency entry was “inactive”.
Take `CC(C)(Oc1ccc(Cl)cc1)C(=O)OCCCOC(=O)C(C)(C)Oc1ccc(Cl)cc1`: the “activity change, negative = lower viability” value was 2.36% (inactive).

The record behind these values is PubChem BioAssay (NCATS).
